Compound activity: PubChem, National Center for Advancing Translational Sciences (NCATS)
Rows were chosen to be rich in hits. Some 15% of all compounds tested hit in one or more screens of this group.
TDP1 cell noCPT – qHTS for Inhibitors of human tyrosyl-DNA phosphodiesterase 1 (TDP1): qHTS in cells in absence of CPT. DT40 Tdp1-/- hTDP1 cells, no CPT, ATP luminescence, 48 h. Potency, µM (series often up to 46.2 µM), hits mostly inhibitors. 420,000 tested, 15% active. AID 686978, 2013; note: nearly all actives have a fitted effect of over 55% in size
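Chicken DT40 Tdp1-/- cells complemented with human TDP1, screened without camptothecin (DMSO vehicle only), 400 cells/well. Compounds pin-transferred, cells incubated at 37 °C for at least 48 hr. Growth read as ATP-dependent luminescence (CellTiter-Glo, 30 min at RT).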
Gal4-VP16 FLuc – VP16 counterscreen qHTS for inhibitors of ROR gamma transcriptional activity | Drosophila S2 Gal4-VP16 UAS-luciferase, luminescence, 20 h | Potency, µM (top dose mostly 53.6 µM), most hits filed as inhibitors | 310,000 tested, 3.5% active | AID 2546, 2010;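 note: Gal4-VP16 expression switched on by copper sulfate through the metallothionein promoter; nearly all actives have a fitted effect of over 50% in size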
ELG1 DNA repair – qHTS screen for small molecules that inhibit ELG1-dependent DNA repair in human embryonic kidney (HEK293T) cells expressing luciferase-tagged ELG1. HEK293T ELG1-luciferase reporter, luminescence, 16 h; DNA damage induced by 5-fluorouridine. Potency, µM (highest dose often 46.1 µM), most hits filed as inhibitors. 330,000 tested, 2.3% active. AID 504467, 2011; note: nearly all actives have a fitted effect of over 55% in size
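Luminescence from the luciferase reporter, measured 30 min after ONE-Glo reagent at room temperature, was the read-out. Beforehand, 2,000 cells per well were exposed for 16 hr at 37 °C to 5-fluorouridine together with compound or vehicle.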
RORg inh – qHTS for inhibitors of ROR gamma transcriptional activity; 310,000 tested, 5.4% active; Nuclear receptor ROR-gamma (Mus musculus), P51450; Drosophila S2 Gal4-RORgamma UAS-luciferase reporter, 20 h; Potency, µM (titrated, usually from 53.6 µM), hits mostly inhibitors; note: nearly all actives have a fitted effect of over 60% in size
Target sequence (P51450 whole entry, looked up, the tested form may be a part): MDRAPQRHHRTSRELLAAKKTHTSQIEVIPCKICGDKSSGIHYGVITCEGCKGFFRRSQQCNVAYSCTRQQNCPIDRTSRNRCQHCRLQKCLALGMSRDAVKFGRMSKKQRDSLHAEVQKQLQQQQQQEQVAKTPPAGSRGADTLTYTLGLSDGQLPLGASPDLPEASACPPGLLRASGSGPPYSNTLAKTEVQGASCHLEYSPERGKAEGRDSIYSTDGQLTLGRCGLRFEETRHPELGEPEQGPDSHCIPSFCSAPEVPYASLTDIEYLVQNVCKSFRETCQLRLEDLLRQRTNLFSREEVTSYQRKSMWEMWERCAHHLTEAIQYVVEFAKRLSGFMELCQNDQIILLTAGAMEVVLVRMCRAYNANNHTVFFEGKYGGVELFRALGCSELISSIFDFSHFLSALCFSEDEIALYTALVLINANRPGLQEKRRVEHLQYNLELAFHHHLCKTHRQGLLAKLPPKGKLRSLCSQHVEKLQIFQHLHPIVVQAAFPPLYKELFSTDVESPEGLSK
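Schneider cells (Drosophila), stable Gal4 DBD–ROR gamma + UAS-luc; 1 hr cmpd preincubation; Cu2+ induction 700 uM final; 20 hr ambient; luminescence.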
ALOX12 inh – Primary qHTS assay for inhibitors of human arachidonate 12S-lipoxygenase (ALOX12): Round 2; Polyunsaturated fatty acid lipoxygenase ALOX12 (Homo sapiens), P18054; purified 12hLO, xylenol orange hydroperoxide absorbance; Potency, µM (doses to about 108 µM), most hits filed as inhibitors; 580,000 tested, 1.1% active; AID 1671190, 2021
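Purified human 12hLO (150 nM final) in 25 mM Hepes, 0.01% Triton X-100, pH 7.0 was preincubated 15 min at room temperature with compound. Then 40 uM arachidonic acid was added, 30 min. Hydroperoxide was read by Fe-XO absorbance ratio 573/405 nm.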
DT40 TDP1 CPT – qHTS for Inhibitors of human tyrosyl-DNA phosphodiesterase 1 (TDP1): qHTS in cells in presence of CPT; 420,000 tested, 12% active; Potency, µM (top dose mostly 46.2 µM), usual class: inhibitors; AID 686979, 2013; chicken DT40 Tdp1-/-;hTDP1 cells + 20 nM CPT, ATP luminescence, 48 h; note: nearly all actives have a fitted effect of over 55% in size
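Chicken DT40 Tdp1-/- cells stably complemented with human TDP1 were seeded at 400 cells/well in medium containing 20 nM camptothecin, exposed to pin-transferred compounds, and grown at 37 °C for at least 48 hr. Viability was read as ATP luminescence.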
Hits are given with their value; 0 = inactive; ? = inconclusive; - = no result given; [ ] = remark or other dose. Calls come from the whole dose curve; as a rule, active = well fitted curve in the direction sought with a large enough effect; inconclusive = small, poorly fitted or top-dose-only effect, or another doubt; inactive = no such curve, though single readings can be large; an effect the other way counts as inactive or inconclusive.

SMILES | TDP1 cell noCPT | Gal4-VP16 FLuc | ELG1 DNA repair | RORg inh | ALOX12 inh | DT40 TDP1 CPT
Cc1ccc(-c2nc3ncccn3c2NC2CCCCC2)o1 | ? | 0 | 0 | 0 | 0 | ?
CC(/C=C/C=C/c1ccccc1)=N/NC(=O)C(O)c1ccccc1 (centres undefined) | 18µM | 0 | 0 | 0 | 0 | 0
O=C(NNC(=O)c1cc(-c2ccco2)nc2ccccc12)c1ccccc1 | ? | 0 | ? | 0 | ? | 0
Cc1ccc(NC(=O)Cn2c(O)c(N=NC(=O)c3cc([N+](=O)[O-])ccc3O)c3ccccc32)cc1 | - | 0 | ? | 0 | - | -
COc1cc(O)c(C(=O)c2ccccc2)cc1O | 4.61µM | ? | - | 12.6µM | - | 4.11µM
COc1cc(C(=O)NNC(=S)NC(=O)c2ccc(F)cc2)cc(OC)c1OC | ? | ? | ? | ? | ? | 29µM
Cc1ccc(C(=O)O)cc1NS(=O)(=O)c1ccc2ccccc2c1 | 0 | 0 | 0 | 0 | 0 | 0
COCc1c(C(=O)NCCc2ccc(OC(F)F)cc2)oc2ccccc12 | 11.6µM | - | 0 | - | 0 | 13µM
COc1ccc(N(CC(=O)Nc2ccc(OC)cc2OC)S(=O)(=O)c2ccccc2)cc1 | 18µM | 0 | ? | 0 | 0 | 23µM
N#C/C(=C(/O)CN1CCN(c2ccccc2F)CC1)c1nc(-c2ccc(Cl)cc2)cs1 | ? | 0 | 0 | ? | 0 | 21µM
C=CCSc1nccc(-c2nn(-c3ccc(C)cc3)ccc2=O)n1 | 5.8µM | 0 | 7.3µM | 0 | ? | 7.3µM
CCNc1nn2ccccc2c1/C=C(\C#N)C(=O)OCC | 16µM | 0 | 0 | 0 | 0 | ?
O=C(COC(=O)c1ccccc1O)Nc1ccccc1N1CCCC1=O | - | - | - | - | 0 | -
CN1CCN(C2=C(Cl)C(=O)C(c3cnc(N4CCCCC4)s3)=C(Cl)C2=O)CC1 | 1.6µM | 0 | 0 | 0 | - | 2.1µM
O=C(N/N=C/c1ccc(-c2ccc(Cl)c(C(=O)O)c2)o1)c1cc2c(ccc3ccccc32)o1 | 0 | 0 | 0 | 0 | 40µM | 0
Cc1cc(C)c(OCC(=O)Nc2ccccc2N2CCOCC2)c(C)c1 | 22.4µM | 0 | 0.82µM | 0 | 0 | 14.1µM
Cc1ccccc1-n1c(-c2ccc3ccccc3n2)n[nH]c1=S | 0 | 5.01µM | 0 | 0.316µM | ? | 0
CCC(=O)NC(c1cccs1)c1cc(Cl)c2ccccc2c1O (centres undefined) | - | - | ? | - | 0 | -
COc1ccc(S(N)(=O)=O)cc1C(=O)N1CCC2(CN(C)C(=O)O2)C1 (centres undefined) | - | - | - | - | 0 | -
Cc1ccc2c(c1[N+](=O)[O-])C(=O)c1ccccc1C2=O | - | ? | - | 0 | - | -
O=C(c1ccccc1)N1C[C@@H](F)[C@@H](OCc2nc3ccc(C(F)(F)F)cc3[nH]2)C1 | - | - | - | - | 0 | -
CCN(CC)C(=O)C(NC(=O)CC(C)C)C1CCN(C(=O)CCc2ccccc2)CC1 (centres undefined) | - | - | - | - | 0 | -
CCOC(=O)C1=C(CN(CCOC)Cc2ccco2)NC(=O)NC1c1cccs1 (centres undefined) | - | - | - | - | 0 | -
c1ccc(-c2ccc(-c3nccc4ccccc34)[nH]2)cc1 | - | 10µM | ? | 5µM | - | -
CSCCC(C(=O)NCc1ccccc1)n1c(Cc2cc(F)cc(F)c2)nc2ccccc21 (centres undefined) | ? | - | - | - | 0 | ?
SMILES | TDP1 cell noCPT | Gal4-VP16 FLuc | ELG1 DNA repair | RORg inh | ALOX12 inh | DT40 TDP1 CPT
CC(=O)N1CCN(CC(O)COc2ccc(Br)cc2)CC1 (centres undefined) | ? | 0 | 0 | 0 | 0.35µM | 0
COc1ccc(OC)c(-c2cc(-c3ccccc3)nc3c(C)noc23)c1 | - | - | - | - | 0 | -
O=C(N/N=C/C(Br)=C/c1ccccc1)c1cnccn1 | 2.3µM | 0 | 0 | ? | 0 | 1.6µM
COc1ccc2sc(-c3ccc(N(C)C)cc3)c(C#Cc3cncn3C)c2c1 | 5.8µM | - | 0 | - | 0 | 5.8µM
Cc1ccc(-n2c(C)cc(/C=C3/C(=N)N4C(c5ccccc5)=CSC4=NC3=O)c2C)cc1 | 23µM | 0 | 0 | 0 | 0 | ?
COc1ccc(-c2cc(CC3(NCc4ccccc4O)COC3)no2)cc1 | - | - | - | - | 0 | -
